Measurements as given in paper PMC5540273 (PLoS ONE, 2017).

Assays:
Conditions in all cases: concentration: 1 μM, replicates: in singlicate; n = 1
CDK2 = tested on: CDK2
CDK3 = tested on: CDK3
CDK4-cyclinD1 = tested on: CDK4-cyclinD1
CDK4-cyclinD3 = tested on: CDK4-cyclinD3
CDK4 = tested on: CDK4
CDK5 = tested on: CDK5
CDK7 = tested on: CDK7
CDK8 = tested on: CDK8
CDK9 = tested on: CDK9
CDKL1 = tested on: CDKL1
CDKL2 = tested on: CDKL2
CDKL3 = tested on: CDKL3
CDKL5 = tested on: CDKL5
CHEK1 = tested on: CHEK1
CHEK2 = tested on: CHEK2
CIT = tested on: CIT
CLK1 = tested on: CLK1
CLK2 = tested on: CLK2
CLK3 = tested on: CLK3
CLK4 = tested on: CLK4
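Note: KINOMEscan kinase panel screen.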

Structure (SMILES)	%Inh (CDK2) [%]	%Inh (CDK3) [%]	%Inh (CDK4-cyclinD1) [%]	%Inh (CDK4-cyclinD3) [%]	%Inh (CDK4) [%]	%Inh (CDK5) [%]	%Inh (CDK7) [%]	%Inh (CDK8) [%]	%Inh (CDK9) [%]	%Inh (CDKL1) [%]	%Inh (CDKL2) [%]	%Inh (CDKL3) [%]	%Inh (CDKL5) [%]	%Inh (CHEK1) [%]	%Inh (CHEK2) [%]	%Inh (CIT) [%]	%Inh (CLK1) [%]	%Inh (CLK2) [%]	%Inh (CLK3) [%]	%Inh (CLK4) [%]
O=C(Nc1n[nH]c2nc(-c3ccco3)c(Br)cc12)c1ccc(CN2CCCC2)cc1.O=C(O)[C@H](O)[C@@H](O)C(=O)O [SB-742352]	0	0	0	0	0	0	0	0	0	24	62	0	0	0	0	0	16	12	0	8
Nc1nc(-c2ccccn2)c(-c2ccnc3ccccc23)s1 [GW548057]	0	5	49	0	0	0	2	56	0	12	24	0	0	0	46	6	14	16	30	40
Cl.O=S(=O)(c1cccc(F)c1)c1ccc(Nc2ncnc3cc(Br)sc23)cc1Cl [GSK306886]	6	44	0	7	17	0	0	0	6	19	19	0	0	0	0	23	23	0	0	0
Fc1cccc(COc2ccc(Nc3ncnc4nn5ccccc5c34)cc2Cl)c1 [GW689066]	0	0	13	0	33	0	0	37	0	0	1	0	0	0	28	0	9	0	0	0
Nc1nc(-c2ccc3c(N)n[nH]c3c2)cc(N2CCCCC2)n1 [GSK2228768]	6	17	0	0	0	0	0	0	0	20	0	0	2	0	0	18	29	0	8	19
